Experimental data: the supplement of paper PMC10849652
Targets with a hit are over-represented here; the source holds about 7,900 in all. About 0.6% of all pairs of compound and target were hits. A number with no mark means an inactive call.

Compound: c1cn2cc(-c3ccc4cn[nH]c4c3)nc(Nc3ccc(N4CCOCC4)cc3)c2n1 [entospletinib]
Assay: log2 fold change, soluble protein after heating vs DMSO (PISA); higher = thermal stabilisation; K562 cells, 10 uM, 30 min; active = over 0.2 and 3.5 SD of the protein, either way, in both replicates (recomputed)
In short: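 K562 cells at 2×10^6 cells/mL were given 10 μM compound for 30 min. Aliquots then went through 3 min of heating across 48°C-58°C, were pooled, and were extracted in PBS with 0.5% NP-40 at 4°C, and the supernatant after 21,000xg for 90 min was quantified by TMTpro 16plex LC-MS/MS with channel sums equalised. Thermal stability relative to control samples, from duplicates, is given as log2 fold change.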

Chain of UniProt Q9H9P8 (Q9H9P8 whole entry, looked up): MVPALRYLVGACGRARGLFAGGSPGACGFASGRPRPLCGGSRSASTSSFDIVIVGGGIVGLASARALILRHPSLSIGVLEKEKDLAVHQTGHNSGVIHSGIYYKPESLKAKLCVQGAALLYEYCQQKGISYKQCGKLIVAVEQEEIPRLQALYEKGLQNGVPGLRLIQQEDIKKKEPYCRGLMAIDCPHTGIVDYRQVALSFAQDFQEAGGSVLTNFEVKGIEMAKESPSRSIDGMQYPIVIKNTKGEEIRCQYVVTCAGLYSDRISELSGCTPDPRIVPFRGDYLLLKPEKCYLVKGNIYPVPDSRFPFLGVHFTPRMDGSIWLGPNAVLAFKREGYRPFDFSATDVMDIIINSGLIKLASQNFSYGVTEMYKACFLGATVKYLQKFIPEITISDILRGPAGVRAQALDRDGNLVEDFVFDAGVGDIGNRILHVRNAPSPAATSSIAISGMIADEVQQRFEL
Chain of UniProt Q14676 (Q14676 whole entry, looked up): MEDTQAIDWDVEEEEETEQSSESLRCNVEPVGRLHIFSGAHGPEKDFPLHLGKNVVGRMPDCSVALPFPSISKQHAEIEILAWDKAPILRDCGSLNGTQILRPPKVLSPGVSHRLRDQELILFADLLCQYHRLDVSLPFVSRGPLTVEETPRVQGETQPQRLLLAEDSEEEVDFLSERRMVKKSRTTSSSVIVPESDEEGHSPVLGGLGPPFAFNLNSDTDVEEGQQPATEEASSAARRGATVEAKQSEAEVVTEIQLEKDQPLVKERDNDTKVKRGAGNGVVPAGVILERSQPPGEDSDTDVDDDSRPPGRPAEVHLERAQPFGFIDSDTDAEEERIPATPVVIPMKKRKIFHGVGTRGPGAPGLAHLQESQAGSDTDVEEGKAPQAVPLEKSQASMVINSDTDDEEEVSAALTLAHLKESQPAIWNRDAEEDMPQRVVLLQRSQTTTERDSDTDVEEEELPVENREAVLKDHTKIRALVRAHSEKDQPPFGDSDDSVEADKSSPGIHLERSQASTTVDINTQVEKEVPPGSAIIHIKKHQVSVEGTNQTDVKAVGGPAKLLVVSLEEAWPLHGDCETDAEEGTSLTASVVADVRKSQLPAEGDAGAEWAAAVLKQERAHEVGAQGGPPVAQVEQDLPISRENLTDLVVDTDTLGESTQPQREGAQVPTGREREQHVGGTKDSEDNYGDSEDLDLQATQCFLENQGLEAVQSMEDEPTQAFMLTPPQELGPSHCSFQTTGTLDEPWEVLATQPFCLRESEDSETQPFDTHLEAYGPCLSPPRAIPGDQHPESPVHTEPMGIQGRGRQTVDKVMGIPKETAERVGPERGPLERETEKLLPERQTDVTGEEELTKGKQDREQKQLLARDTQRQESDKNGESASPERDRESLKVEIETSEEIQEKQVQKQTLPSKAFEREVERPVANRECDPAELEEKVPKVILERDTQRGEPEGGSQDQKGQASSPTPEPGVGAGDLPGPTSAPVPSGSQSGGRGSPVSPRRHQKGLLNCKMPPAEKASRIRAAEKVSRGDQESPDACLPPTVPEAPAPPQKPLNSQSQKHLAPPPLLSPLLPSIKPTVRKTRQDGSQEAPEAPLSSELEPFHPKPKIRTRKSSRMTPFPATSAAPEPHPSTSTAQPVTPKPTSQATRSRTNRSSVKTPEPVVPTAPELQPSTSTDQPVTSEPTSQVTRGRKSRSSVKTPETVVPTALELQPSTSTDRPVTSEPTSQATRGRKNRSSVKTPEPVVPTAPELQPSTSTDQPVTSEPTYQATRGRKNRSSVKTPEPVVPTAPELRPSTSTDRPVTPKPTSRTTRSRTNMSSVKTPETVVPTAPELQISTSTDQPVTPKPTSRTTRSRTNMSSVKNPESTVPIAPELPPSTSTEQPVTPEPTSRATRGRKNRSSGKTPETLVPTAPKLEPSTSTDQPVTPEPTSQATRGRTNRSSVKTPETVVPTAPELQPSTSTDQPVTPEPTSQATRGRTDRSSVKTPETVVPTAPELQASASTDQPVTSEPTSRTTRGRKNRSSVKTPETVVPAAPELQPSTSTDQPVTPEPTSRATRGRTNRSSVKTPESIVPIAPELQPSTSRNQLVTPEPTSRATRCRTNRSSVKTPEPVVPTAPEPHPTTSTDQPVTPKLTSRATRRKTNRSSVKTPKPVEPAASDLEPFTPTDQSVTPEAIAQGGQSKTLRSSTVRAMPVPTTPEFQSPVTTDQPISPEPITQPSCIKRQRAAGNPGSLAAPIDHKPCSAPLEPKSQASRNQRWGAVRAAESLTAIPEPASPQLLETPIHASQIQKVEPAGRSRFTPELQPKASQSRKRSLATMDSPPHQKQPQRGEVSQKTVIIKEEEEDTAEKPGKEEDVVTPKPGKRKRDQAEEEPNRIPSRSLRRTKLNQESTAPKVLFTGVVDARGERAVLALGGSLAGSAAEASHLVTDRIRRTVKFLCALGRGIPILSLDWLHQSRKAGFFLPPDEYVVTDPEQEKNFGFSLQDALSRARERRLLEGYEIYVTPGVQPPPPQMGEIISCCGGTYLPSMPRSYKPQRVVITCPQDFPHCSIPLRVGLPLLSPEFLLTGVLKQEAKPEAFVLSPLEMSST
Chain of UniProt P27816 (P27816 whole entry, looked up): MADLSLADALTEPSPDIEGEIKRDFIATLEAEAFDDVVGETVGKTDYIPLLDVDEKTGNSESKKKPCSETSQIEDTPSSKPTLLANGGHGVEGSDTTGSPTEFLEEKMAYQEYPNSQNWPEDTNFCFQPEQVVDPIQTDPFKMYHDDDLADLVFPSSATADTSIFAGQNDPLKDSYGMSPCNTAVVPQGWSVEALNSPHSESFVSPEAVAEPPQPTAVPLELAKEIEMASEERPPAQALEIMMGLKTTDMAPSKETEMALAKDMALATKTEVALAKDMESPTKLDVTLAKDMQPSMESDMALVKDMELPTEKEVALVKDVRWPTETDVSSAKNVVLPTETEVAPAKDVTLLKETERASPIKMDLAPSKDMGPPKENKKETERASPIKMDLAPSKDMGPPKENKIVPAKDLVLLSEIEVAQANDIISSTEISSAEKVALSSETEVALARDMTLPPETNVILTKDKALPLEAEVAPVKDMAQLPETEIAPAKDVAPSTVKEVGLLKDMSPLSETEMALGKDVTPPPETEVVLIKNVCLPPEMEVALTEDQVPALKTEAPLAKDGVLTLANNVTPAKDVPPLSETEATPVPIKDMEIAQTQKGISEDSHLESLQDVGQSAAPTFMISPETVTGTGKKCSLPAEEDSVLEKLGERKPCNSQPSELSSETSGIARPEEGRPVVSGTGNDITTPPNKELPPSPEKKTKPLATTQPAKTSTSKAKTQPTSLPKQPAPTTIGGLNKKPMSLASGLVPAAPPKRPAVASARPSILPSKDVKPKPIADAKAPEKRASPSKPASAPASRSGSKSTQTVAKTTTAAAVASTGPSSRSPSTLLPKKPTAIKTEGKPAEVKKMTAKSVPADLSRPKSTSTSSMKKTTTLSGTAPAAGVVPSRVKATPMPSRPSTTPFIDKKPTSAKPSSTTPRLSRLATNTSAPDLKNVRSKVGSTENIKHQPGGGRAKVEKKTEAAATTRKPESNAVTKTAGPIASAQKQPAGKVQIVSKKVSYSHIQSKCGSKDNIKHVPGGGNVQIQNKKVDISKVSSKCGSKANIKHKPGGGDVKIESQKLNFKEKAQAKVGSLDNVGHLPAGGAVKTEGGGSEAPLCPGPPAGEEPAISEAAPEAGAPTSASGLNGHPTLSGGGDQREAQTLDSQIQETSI
Chain of UniProt Q12905 (Q12905 whole entry, looked up): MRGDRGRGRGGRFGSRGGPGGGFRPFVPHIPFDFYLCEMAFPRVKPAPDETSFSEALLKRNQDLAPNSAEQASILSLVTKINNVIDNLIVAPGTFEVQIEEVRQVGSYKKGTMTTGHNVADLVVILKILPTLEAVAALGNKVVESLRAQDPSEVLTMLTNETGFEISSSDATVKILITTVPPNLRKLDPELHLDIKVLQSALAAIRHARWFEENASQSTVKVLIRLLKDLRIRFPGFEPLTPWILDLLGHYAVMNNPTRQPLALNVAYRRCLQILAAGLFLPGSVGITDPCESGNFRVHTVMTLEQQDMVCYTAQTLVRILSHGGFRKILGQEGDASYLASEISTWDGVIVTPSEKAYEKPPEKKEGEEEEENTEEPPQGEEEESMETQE
Chain of UniProt O14733 (O14733 whole entry, looked up): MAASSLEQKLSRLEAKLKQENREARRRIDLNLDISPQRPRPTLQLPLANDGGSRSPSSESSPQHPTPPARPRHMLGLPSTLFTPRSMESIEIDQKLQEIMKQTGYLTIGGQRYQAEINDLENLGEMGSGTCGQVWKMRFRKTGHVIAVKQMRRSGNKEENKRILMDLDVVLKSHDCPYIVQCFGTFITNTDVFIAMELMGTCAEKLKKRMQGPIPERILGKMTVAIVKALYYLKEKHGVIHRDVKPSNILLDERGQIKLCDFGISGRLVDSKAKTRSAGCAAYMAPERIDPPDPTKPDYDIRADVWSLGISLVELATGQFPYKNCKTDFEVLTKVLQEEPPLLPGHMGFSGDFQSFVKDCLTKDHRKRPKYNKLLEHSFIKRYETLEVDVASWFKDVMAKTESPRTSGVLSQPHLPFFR
Chain of UniProt P10620 (P10620 whole entry, looked up): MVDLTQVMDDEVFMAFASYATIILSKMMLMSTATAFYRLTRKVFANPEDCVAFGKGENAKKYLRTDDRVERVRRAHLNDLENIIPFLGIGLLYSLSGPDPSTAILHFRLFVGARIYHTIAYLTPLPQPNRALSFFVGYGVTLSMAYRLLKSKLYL
Chain of UniProt Q07820 (Q07820 whole entry, looked up): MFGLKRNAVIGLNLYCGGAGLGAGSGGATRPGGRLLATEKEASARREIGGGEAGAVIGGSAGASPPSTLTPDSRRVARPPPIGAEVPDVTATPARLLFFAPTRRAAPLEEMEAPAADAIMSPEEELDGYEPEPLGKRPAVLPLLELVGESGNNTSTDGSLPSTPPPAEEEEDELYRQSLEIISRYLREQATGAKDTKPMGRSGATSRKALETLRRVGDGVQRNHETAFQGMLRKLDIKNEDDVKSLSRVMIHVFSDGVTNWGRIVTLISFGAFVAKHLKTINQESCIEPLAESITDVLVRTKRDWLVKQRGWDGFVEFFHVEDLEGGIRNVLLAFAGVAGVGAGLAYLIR

Row | Target | log2 fold change
1 | MAPK12 (UniProt P53778) | 0.02
2 | LUC7L (UniProt Q9NQ29) | 0.083
3 | MICU1 isoform 3 (UniProt Q9BPX6) | 0.049
4 | LEMD3 (UniProt Q9Y2U8) | -0.031
5 | MARCKSL1 (UniProt P49006) | -0.005
6 | MCL1 (UniProt Q07820) | 0.081
7 | MAP3K7 (UniProt O43318) | 0.055
8 | L2HGDH (UniProt Q9H9P8) | 0.039
9 | MAPK14 isoform 2 (UniProt Q16539) | -0.032
10 | LONP2 (UniProt Q86WA8) | -0.001
11 | METAP1D (UniProt Q6UB28) | 0.026
12 | KCTD2 (UniProt Q14681) | 0.139
13 | MDC1 (UniProt Q14676) | -0.054
14 | IGFBP4 (UniProt P22692) | 0.147
15 | LIMD1 (UniProt Q9UGP4) | -0.025
16 | MGST1 (UniProt P10620) | 0.051
17 | KCTD10 (UniProt Q9H3F6) | 0.047

Row | Target | log2 fold change
18 | KXD1 (UniProt Q9BQD3) | 0.016
19 | LEPROT (UniProt O15243) | 0.029
20 | MAP4 isoform 5 (UniProt P27816) | -0.07
21 | IGFBP2 (UniProt P18065) | 0.092
22 | MAP2K7 isoform 4 (UniProt O14733) | -0.009
23 | MAPK8 isoform 3 (UniProt P45983) | -0.038
24 | MAIP1 (UniProt Q8WWC4) | -0.003
25 | LTO1 (UniProt Q8WV07) | -0.047
26 | IRAK4 (UniProt Q9NWZ3) | 0.096
27 | ILF2 (UniProt Q12905) | -0.103
28 | LMNB1 (UniProt P20700) | -0.01
29 | INPP5B (UniProt P32019) | 0.026
30 | MCUR1 (UniProt Q96AQ8) | 0.018
31 | LPIN3 isoform 2 (UniProt Q9BQK8) | 0.08
32 | LENG8 (UniProt Q96PV6) | 0.131
33 | MAPRE3 (UniProt Q9UPY8) | -0.041
